# GAA850 FXN act – activators of GAA850 frataxin (FXN) promoter; HEK293 lucGAA850 FXN promoter luciferase reporter, 24 h; percent of 10 µM SAHA response; activation, % at 6 µM; actives 0.56% (n = 360,000); AID 540364;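 active = activation above the average of all compounds screened plus 3 SD, cutoff fixed separately per campaign, cut at about 7.5% in these data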
# ssDAF12 agonist – activators of S. stercoralis DAF-12 nuclear receptor | HEK293 ssDAF-12/GRIP1 lit1-tk-luc reporter, luminescence; % of 3 µM dafachronic acid response | activation, % at 6.8 µM | actives 1% (n = 370,000);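 active = activation above the mean over all tested compounds plus 3 SD, cut at about 0.9% in these data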
# DAX1 inh-1 – blocks DAX1 repression of SF-1 activated StAR promoter | actives 1.1% (n = 370,000) | inhibition, % at 6.8 µM | HEK293T StAR-luciferase reporter, SF-1/DAX-1 repression relief;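 active = inhibition above the mean over all tested compounds plus 3 SD, cut at about 3.6% in these data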;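 note: higher inhibition means more luminescence from relief of DAX-1 repression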
# DAX1 inh-2 – inhibitors of human orphan nuclear receptor DAX1 (NR0B1) | P51843 | HEK293 Gal4-DAX1 luciferase reporter, luminescence | inhibition, % at 6.75 µM | actives 0.99% (n = 340,000) | AID 504766;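 active = inhibition above the mean over all tested compounds plus 3 SD, cut at about 4.2% in these data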;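 note: inhibition shows as a rise in luminescence from relieved DAX1 repression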
# hgDAF-12 ag – hgDAF-12 agonism, primary luciferase screen. HEK293 GAL4-hgDAF12 UAS-luciferase reporter, agonist luminescence; normalized to butyrate control. activation, % at 6.8 µM. actives 1.8% (n = 370,000). AID 687014;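 active = activation above a cutoff set at the mean of all screened compounds plus 3 SD, cut at about 10% in these data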
# hcDAF12 agonist – activates DAF-12 receptor from parasite H. contortus | HEK293 hcDAF-12 lit1-tk-luc reporter, luminescence; 0% DMSO, 100% Δ7-dafachronic acid | activation, % at 6.8 µM | actives 1.4% (n = 370,000);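 active = activation above the mean of all tested compounds plus 3 SD, cut at about 5.5% in these data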
# hgDAF12 conf – hgDAF-12 agonism, confirmation assay; shares compounds with hgDAF-12 ag; actives 80% (n = 3,300); HEK293 GAL4-hgDAF12 luciferase reporter, agonist mode; percent of butyrate response; activation, % at 6.8 µM;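 active = mean activation over triplicate wells above the hit cutoff derived from the earlier primary screen, cut at about 11% in these data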
# LXR ag 2 – activates human LXR-beta, counter-screen for DAF-12 agonists; shares compounds with hgDAF-12 ag; AID 743051; 3,300 tested, under 10 active; HEK293 Gal4-LXR luciferase reporter, 24 h; activation, % at 6.8 µM;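 active = mean activation of the triplicate above a set limit carried over from the primary screen, none filed active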
# Target sequence (P55055 whole entry, looked up, the tested form may be a part): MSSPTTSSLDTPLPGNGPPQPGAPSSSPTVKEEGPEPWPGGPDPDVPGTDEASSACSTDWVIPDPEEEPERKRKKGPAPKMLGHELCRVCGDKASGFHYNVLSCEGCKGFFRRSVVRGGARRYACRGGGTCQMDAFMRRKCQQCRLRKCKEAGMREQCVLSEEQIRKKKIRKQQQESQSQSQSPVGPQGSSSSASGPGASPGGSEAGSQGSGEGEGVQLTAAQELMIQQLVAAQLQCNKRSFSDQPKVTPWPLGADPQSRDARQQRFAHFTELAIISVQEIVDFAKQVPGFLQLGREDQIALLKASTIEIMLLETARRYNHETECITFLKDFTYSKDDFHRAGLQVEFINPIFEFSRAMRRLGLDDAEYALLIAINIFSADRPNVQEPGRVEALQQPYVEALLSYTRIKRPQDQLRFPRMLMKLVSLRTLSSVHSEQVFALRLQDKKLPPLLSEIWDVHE
# Numbers stand for hits; 0 = inactive; - = no result given. Rows were chosen to be rich in hits. Some 4.5% of all compounds tested hit in one or more screens of this group.
SMILES,GAA850 FXN act,ssDAF12 agonist,DAX1 inh-1,DAX1 inh-2,hgDAF-12 ag,hcDAF12 agonist,hgDAF12 conf,LXR ag 2
O=C(Cn1c(=O)c(=O)n(Cc2ccccc2)c2ccc(Cl)cc21)Nc1cccc(F)c1,0,0,0,0,25.9,0,0,0
O=C(Nc1cccc(Cl)c1)c1ccc2c(c1)OCCO2,0,0,0,0,21.0,6.5,18.0,0
CC1CCc2c(C(=O)NCc3ccccn3)csc2C1 (configuration not stated),0,0,0,0,17.0,0,0,0
CCOc1ccc(-n2c(SCC(=O)Nc3ccc4cn[nH]c4c3)nnc2-c2ccncc2)cc1,-,0,0,-,0,0,-,-
CC(=O)Nc1sc2c(c1-c1nc3ccccc3s1)CCCNC2,-,0,-,-,0,0,-,-
Cc1cc(NC(=O)c2nn3cccnc3c2Cl)no1,0,0,0,0,13.6,0,14.6,0
CC(C)Oc1cccc(-c2csc(N3CCC(C(N)=O)CC3)n2)c1,-,0,-,-,14.5,0,0,0
COC(=O)c1ccccc1CC1Cc2cc3c(cc2C1=O)CCC3 (configuration not stated),0,1.9,4.3,0,14,0,13,0
CC(Sc1nnc(NCc2ccccc2)s1)C(=O)Nc1ccc2c(c1)C(=O)c1ccccc1C2=O (configuration not stated),0,0,0,0,15.2,0,0,0
O=c1c(-c2ccc(Cl)cc2)[n+]([O-])c2ccccc2n1O,0,0,0,0,0,0,-,-
CN1CCCCC(NC(=O)c2ccc(F)cc2)C1=O (configuration not stated),-,0,0,-,0,0,-,-
Cc1cc(NC(=O)c2cc(-c3ccc(Br)cc3)on2)no1,0,0,0,0,0,0,-,-
COc1ccc(-c2cc(=Nc3c(C)n(C)n(-c4ccccc4)c3=O)c3ccccc3o2)cc1,0,0,0,5.3,18.6,6.0,11.9,0
COc1cc(O)c(C(CC(=O)N2CC(C)OC(C)C2)c2ccc3c(c2)OCO3)c(OC)c1 (configuration not stated),-,0,-,-,0,0,-,-
O=S1(=O)CC2c3ccccc3CCN2CN1Cc1ccc(F)cc1 (configuration not stated),-,0,0,-,0,0,-,-
CNc1nc(-c2ccc3c(c2)CCN3C(=O)c2ccccc2F)cs1,0,0,3.9,0,23,0,18,0
CCCCc1ccc2nc(NC(=O)c3cccs3)sc2c1,-,2.5,-,-,27,6.1,20,0
O=C(O)c1cccc(N/N=C/C2=C(Cl)c3cc(Cl)ccc3SC2)c1,0,1.4,0,0,16.0,0,18.7,0
O=C(Nc1cccc(F)c1)Nc1ccc(Cl)cn1,0,0,0,0,0,0,-,-
O=C(N=Nc1c(O)n(Cc2ccccc2)c2ccccc12)c1cc2ccccc2cc1O,0,0,0,0,0,0,-,-
Fc1ccc2nc(Nc3nc4cc5c(cc4s3)OCO5)sc2c1,0,0,0,0,0,0,-,-
CN(C)S(=O)(=O)c1ccc2nc(NC(=O)c3cccs3)sc2c1,0,0,3.8,0,15,5.6,19,0
O=C(CC(=O)c1cccs1)c1ccncc1,0,0,3.7,0,25.5,0,0,0
CSc1nc2ccc(NC(=O)C3=NN(c4ccccc4)C(=O)CC3)cc2s1,0,0,0,0,0,0,-,-
CCOC(=O)N/N=C1\CCc2ccccc21,0,0,0,0,15,0,0,0
SMILES,GAA850 FXN act,ssDAF12 agonist,DAX1 inh-1,DAX1 inh-2,hgDAF-12 ag,hcDAF12 agonist,hgDAF12 conf,LXR ag 2
CCCC(=O)Nc1ccc(C(=O)COC(=O)C2CC2C)cc1 (configuration not stated),0,0,0,0,0,0,-,-
O=C(c1cc(-c2ccc(O)cc2)on1)N1CCCC1,0,0,0,0,15,0,13,0
O=c1nc(N/N=C/C=C/c2ccccc2)cn[nH]1,0,0,0,0,16,0,14,0
CC1CCc2c(C(=O)Nc3ccccn3)csc2C1 (configuration not stated),0,0,0,0,17.2,0,11.6,0
C/C(CCc1ccccc1)=N\NC(=O)c1ccccc1,0,0,0,0,13.9,0,0,0
CC1(C)Oc2ccc(C(=O)NCCCN3CCCC3)cc2NC1=O,-,0,0,-,0,0,-,-
O=C(NCc1ccco1)OC1CCC12CCC(c1ccccc1)CC2 (configuration not stated),-,0,-,-,0,0,-,-
Cc1ccc2c(c1)C(=NC1CCCCC1)c1cc3ccccc3nc1-2,0,2.4,4.2,0,20,15,18,0
CCc1nn(CC(=O)NCc2cccnc2)c(=O)c2cc3occc3n12,0,0,0,0,0,0,-,-
CC1=C(C(=O)Nc2ccccn2)C(c2ccc(Br)cc2)NC(=S)N1 (configuration not stated),0,0,0,0,16.6,5.7,0,0
Cc1ccc(-c2c(C(=O)NC3CCCC3)oc(=O)c3ccccc23)cc1,-,0,0,-,0,0,-,-
Cc1ccc(C(=O)N/N=C2\CCc3ccccc32)c(C)c1,0,0,0,0,15,0,14,0
O=C(COc1ccc(Cl)cc1Cl)Nc1cccnc1,0,0,0,0,15.0,0,14.4,0
CN1CCCN(C(=O)CSc2ccccc2)CC1,0,0,0,0,0,0,-,-
O=C(Nc1ccc2oc(-c3ccccc3)nc2c1)C1CCCO1 (configuration not stated),0,1.2,0,0,28.1,0,14.8,0
Cc1ccc(NC(=S)c2nc3ccccc3s2)cc1,0,0,0,0,0,0,-,-
Cc1cc(C)c2sc(N)nc2c1,0,0,0,0,13.9,0,0,0
COc1cc(SC)ccc1C(=O)Nc1cccc(C)n1,0,0,4.0,0,16,0,12,0
O=C(NC1CCCC1)c1cc(-c2ccc(F)cc2)on1,0,0,0,5.8,23.5,0,37.4,0
O=C(c1ccccc1)N1CCC2CCN(CCc3ccccc3)CC21 (configuration not stated),-,0,0,-,0,0,-,-
COc1ccc(O)c(C(=O)CC(=O)c2ccccc2C)c1,0,0,0,4.8,23.1,0,0,0
COc1ccccc1CC(=O)NC1CCCCCC1,0,0,0,0,13.2,0,0,0
CCC1=[N+](CC(=O)c2ccc(C)cc2)CCn2cccc21,0,0,0,0,0,0,-,-
O=C(Nc1ccc(Br)cn1)c1ccc(Cl)s1,0,0,0,0,15,0,14,0

# Screening data as filed in PubChem BioAssay.
